22 compounds from PubChem BioAssay (EPA / NIEHS) can be followed below.

Experiment [1] deals with human Retinoid X Receptor beta (RXRb), RXRB (gene 6257) (UniProt P28702). In words: ATG_RXRb_TRANS: Attagene TRANS-FACTORIAL HepG2 Assay for human Retinoid X Receptor beta (RXRb) (AID 2283013; active = hit-call score of the fitted dose curve at least 0.9, where 1 is the maximum). In a few lines: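 After a 24 h incubation with test chemical, transfected HepG2 cells carrying NR-Gal4 fusions and GAL4-UAS reporter transcription units yield RNA whose reporter cDNA is FAM-labelled, HpaI-cut and sized by capillary electrophoresis; increases over DMSO are scored.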
Chain of human Retinoid X Receptor beta (RXRb), RXRB (gene 6257) (P28702 whole entry, looked up, the tested form may be a part): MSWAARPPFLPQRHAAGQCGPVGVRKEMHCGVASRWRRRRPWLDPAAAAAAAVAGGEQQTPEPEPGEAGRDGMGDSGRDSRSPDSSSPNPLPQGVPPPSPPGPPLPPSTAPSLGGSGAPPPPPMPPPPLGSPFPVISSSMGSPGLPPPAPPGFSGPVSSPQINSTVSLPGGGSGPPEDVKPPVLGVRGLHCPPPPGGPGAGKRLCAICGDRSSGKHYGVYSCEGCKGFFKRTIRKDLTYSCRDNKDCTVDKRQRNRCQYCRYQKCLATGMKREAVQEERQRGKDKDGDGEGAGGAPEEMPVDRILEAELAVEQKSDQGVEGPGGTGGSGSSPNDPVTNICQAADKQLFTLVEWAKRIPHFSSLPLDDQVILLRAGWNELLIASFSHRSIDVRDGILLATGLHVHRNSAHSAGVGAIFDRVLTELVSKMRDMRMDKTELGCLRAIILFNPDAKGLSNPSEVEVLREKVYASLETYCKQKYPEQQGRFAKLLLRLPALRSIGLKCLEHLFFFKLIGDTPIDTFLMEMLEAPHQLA

In experiment [2] the target is human Thyroid Receptor alpha (THRa1), THRA (gene 7067) (UniProt P10827). Kind of experiment: ATG_THRa1_TRANS: Attagene TRANS-FACTORIAL HepG2 Assay for human Thyroid Receptor alpha (THRa1) (AID 2283014; active = hit-call score of the fitted dose curve at least 0.9, where 1 is the maximum). In a few lines:
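Reporter transcript induction, read by capillary electrophoresis of 6-FAM-labelled RT-PCR products, reflects activity of a transfected THRa1-Gal4 fusion in HepG2 liver cells. Cells were dosed for 24 h; activity was fitted in the positive direction against DMSO.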

Read-out in experiment [3]: E-selectin (Homo sapiens) (UniProt P16581)
In words: BSK_3C_Eselectin: BioMAP Diversity Plus: 3C Assay for Eselectin Biomarker Activity (AID 2283015).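 As to outcome: cell surface E-selectin protein quantified by ELISA 24 h after dosing.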 Conditions: primary human endothelial cells (HUVEC); actives raise or lower the signal. In a few lines:
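ELISA read-out of E-selectin on endothelial monolayers after 24 h chemical treatment. Human umbilical vein primary cells served as the system, with DMSO defining baseline activity for bidirectional fitting.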

Read-out in experiment [4]: Interleukin-1 alpha (IL1a), IL1A (gene 3552)
Kind of experiment: BSK_BE3C_IL1a: BioMAP Diversity Plus: BE3C Assay for Interleukin-1 alpha (IL1a) Biomarker Activity (AID 2283016). Particulars: primary human bronchial epithelial cells; actives raise or lower the signal. In a few lines: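 Measured in human lung primary bronchial epithelial cells: IL-1a by ELISA at 24 h after dosing, with bidirectional fitting against DMSO.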

Read-out in experiment [5]: Monocyte Chemoattractant Protein-1 (MCP1), CCL2 (gene 6347)
Kind of experiment: BSK_3C_MCP1: BioMAP Diversity Plus: 3C Assay for Monocyte Chemoattractant Protein-1 (MCP1) Biomarker Activity (AID 2283017). Conditions: primary human endothelial cells (HUVEC); actives raise or lower the signal. In a few lines: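 ELISA read-out of MCP-1 from human umbilical vein endothelial cell cultures harvested 24 h post-dosing. Gain or loss of signal was fitted relative to DMSO.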

Read-out in experiment [6]: Monocyte Chemoattractant Protein-1 (MCP1), CCL2 (gene 6347)
Kind of experiment: BSK_4H_MCP1: BioMAP Diversity Plus: 4H Assay for Monocyte Chemoattractant Protein-1 (MCP1) Biomarker Activity (AID 2283018). Particulars: primary human endothelial cells (HUVEC); actives raise or lower the signal. In a few lines: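 Primary human umbilical vein endothelium is exposed to chemical for 24 h before MCP-1 is assayed by ELISA. Concentration-response fitted bidirectionally relative to DMSO.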

Read-out in experiment [7]: Human Leukocyte Antigen - DR isotype (HLADR), HLA-DRA (gene 3122)
In words: BSK_3C_HLADR: BioMAP Diversity Plus: 3C Assay for Human Leukocyte Antigen - DR isotype (HLADR) Biomarker Activity (AID 2283019).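 As to outcome: ELISA of cell-surface HLA-DR on HUVEC 24 h after dosing.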 Conditions: primary human endothelial cells (HUVEC); actives raise or lower the signal. In a few lines:
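ELISA readout of surface HLA-DR on human umbilical vein endothelium, taken 24 h after chemical treatment. Gain- and loss-of-signal were both fitted relative to DMSO.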

Read-out in experiment [8]: Interleukin-8 (IL8), CXCL8 (gene 3576)
Kind of experiment: BSK_3C_IL8: BioMAP Diversity Plus: 3C Assay for Interleukin-8 (IL8) Biomarker Activity (AID 2283020). Particulars: primary human endothelial cells (HUVEC); actives raise or lower the signal. In a few lines:
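Using DMSO-treated wells as the baseline, bidirectional curve fitting was applied to ELISA-measured IL-8 from human umbilical vein endothelial cultures sampled 24 h after compound addition.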

Read-out in experiment [9]: Monokine induced gamma interferon (MIG), CXCL9 (gene 4283)
Kind of experiment: BSK_3C_MIG: BioMAP Diversity Plus: 3C Assay for Monokine induced gamma interferon (MIG) Biomarker Activity (AID 2283021). Particulars: primary human endothelial cells (HUVEC); actives raise or lower the signal. In a few lines: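 ELISA-measured MIG in dosed HUVEC 3C cultures at 24 h, analysed by bidirectional fitting with DMSO defining baseline activity.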

In experiment [10] the target is human Vitamin D Receptor (VDR), VDR (gene 7421) (UniProt P11473). In words: ATG_VDR_TRANS: Attagene TRANS-FACTORIAL HepG2 Assay for human Vitamin D Receptor (VDR) (AID 2283022; active = hit-call score of the fitted dose curve at least 0.9, where 1 is the maximum). In a few lines: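 Steps: transfect HepG2 with GAL4-UAS-driven reporter constructs; dose compounds 24 h; isolate RNA, reverse-transcribe, PCR-amplify with 6-FAM-labelled primer extension and HpaI digestion; quantify fragments by capillary electrophoresis relative to DMSO.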
Chain of human Vitamin D Receptor (VDR), VDR (gene 7421) (P11473 whole entry, looked up, the tested form may be a part): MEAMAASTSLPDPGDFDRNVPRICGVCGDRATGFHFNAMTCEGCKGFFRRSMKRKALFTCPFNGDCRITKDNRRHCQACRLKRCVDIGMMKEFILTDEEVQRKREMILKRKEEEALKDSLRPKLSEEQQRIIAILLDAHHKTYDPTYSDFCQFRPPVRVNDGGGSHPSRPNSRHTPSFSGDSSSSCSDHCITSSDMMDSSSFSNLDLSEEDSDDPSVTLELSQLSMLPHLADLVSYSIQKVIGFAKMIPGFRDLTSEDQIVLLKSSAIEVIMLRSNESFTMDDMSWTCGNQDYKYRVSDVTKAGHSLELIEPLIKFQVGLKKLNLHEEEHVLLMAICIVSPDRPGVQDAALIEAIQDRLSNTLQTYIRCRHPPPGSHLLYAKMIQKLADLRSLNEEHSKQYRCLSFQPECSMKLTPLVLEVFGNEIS

Inconclusive results are not listed. More than one record can exist for a structure, and the calls need not agree. Calls of active or inactive are those of the source. The calls were made as follows, unless noted: active = hit-call score of the fitted dose curve at least 0.9, where 1 is the maximum; inactive = score below 0.9.

Chain of human Thyroid Receptor alpha (THRa1), THRA (gene 7067) (P10827 whole entry, looked up, the tested form may be a part): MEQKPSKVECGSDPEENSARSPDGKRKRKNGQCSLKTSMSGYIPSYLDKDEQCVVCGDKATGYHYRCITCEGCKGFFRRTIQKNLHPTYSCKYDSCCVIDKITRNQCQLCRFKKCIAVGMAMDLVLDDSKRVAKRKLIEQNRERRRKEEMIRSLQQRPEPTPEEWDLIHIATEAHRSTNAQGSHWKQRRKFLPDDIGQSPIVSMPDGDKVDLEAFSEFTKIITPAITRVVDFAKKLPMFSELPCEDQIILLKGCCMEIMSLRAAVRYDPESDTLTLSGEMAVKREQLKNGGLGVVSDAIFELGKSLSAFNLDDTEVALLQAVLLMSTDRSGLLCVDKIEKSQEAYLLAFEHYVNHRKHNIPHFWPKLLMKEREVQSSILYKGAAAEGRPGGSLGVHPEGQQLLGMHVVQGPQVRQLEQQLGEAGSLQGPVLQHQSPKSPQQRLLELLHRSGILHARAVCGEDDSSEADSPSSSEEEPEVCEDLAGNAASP
Chain of E-selectin (Homo sapiens) (P16581 whole entry, looked up): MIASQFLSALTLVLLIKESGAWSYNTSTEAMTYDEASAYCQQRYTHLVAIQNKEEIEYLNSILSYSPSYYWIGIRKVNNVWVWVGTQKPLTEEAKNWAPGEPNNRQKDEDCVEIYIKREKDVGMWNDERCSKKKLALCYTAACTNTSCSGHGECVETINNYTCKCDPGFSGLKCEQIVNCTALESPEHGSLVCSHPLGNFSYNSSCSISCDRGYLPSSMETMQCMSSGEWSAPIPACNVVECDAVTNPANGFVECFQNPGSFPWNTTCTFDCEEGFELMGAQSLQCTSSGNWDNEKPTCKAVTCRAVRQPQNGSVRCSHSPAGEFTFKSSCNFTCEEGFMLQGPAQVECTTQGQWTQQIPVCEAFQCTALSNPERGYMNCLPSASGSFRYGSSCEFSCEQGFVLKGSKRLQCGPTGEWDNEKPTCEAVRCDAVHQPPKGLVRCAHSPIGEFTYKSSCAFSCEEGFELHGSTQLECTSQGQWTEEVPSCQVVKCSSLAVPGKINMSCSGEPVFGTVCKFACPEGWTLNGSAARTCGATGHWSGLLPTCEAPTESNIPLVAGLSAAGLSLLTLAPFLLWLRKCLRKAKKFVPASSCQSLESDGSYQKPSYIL

With `CCCCCCCC/C=C\CCCCCCCC(=O)OC[C@@H](O)[C@H]1OC[C@H](O)[C@H]1O`, the result in experiment [1], in experiment [2], in experiment [3], in [4], in experiment [5] and in experiment [6] was inactive. The result in experiment [7], in experiment [8], in [9] and in experiment [10] was inactive.

As to `CC[C@H](C)C(=O)O[C@H]1C[C@H](O)C=C2C=C[C@H](C)[C@H](CC[C@@H](O)C[C@@H](O)CC(=O)O)[C@H]21`, the outcome in experiment [1], in experiment [2], in experiment [3], in experiment [4], in [5] and in [6] was inactive. For the same compound, the result in experiment [8], in experiment [9] and in experiment [10] was inactive.

As for `C[Si](C)(C)C(F)(F)C(F)(F)C(F)(F)F`, the compound was called inactive in experiment [1], in experiment [2], in [3], in experiment [4], in experiment [5] and in [6]. The result in experiment [7], in experiment [8] and in [10] was inactive.

Take `COc1cc2c(c(OC)c1OC)-c1ccc(OC)c(=O)cc1[C@@H](NC(C)=O)CC2`: the call in experiment [1], in experiment [2], in experiment [3], in experiment [4], in [5] and in experiment [8] was inactive. The outcome in experiment [9] and in [10] was inactive. Further, the AC50 in experiment [7] is 1.07 µM (active).

Turning to `FC(F)(F)C(F)(F)C(F)(F)C(F)(F)C(F)(F)C(F)(F)I`, in [1], the AC50 was 91.3 µM (active). Further, the result in [1], in experiment [3], in experiment [4], in experiment [5], in experiment [7] and in experiment [8] was inactive. Further, the call in experiment [10] was inactive.

Regarding `OCc1ccccc1`, the AC50 in experiment [1] was 1.09 µM (active). The compound was classed as inactive in experiment [2], in experiment [3], in [4], in experiment [5] and in experiment [8].

Consider `c1ccc2c(c1)-c1cccc3c1c-2cc1ccccc13`, for which the AC50 in [1] was 19.8 µM (active). Further, the compound was classed as inactive in experiment [1], in experiment [3], in [4], in experiment [5], in experiment [6] and in experiment [8]. Besides, the outcome in experiment [9] and in experiment [10] was inactive.

Consider `NCC(F)(F)C(F)(F)C(F)(F)C(F)(F)F`, for which the call in experiment [1], in [2], in experiment [3], in experiment [4], in experiment [5] and in experiment [6] was inactive. The result in experiment [8] and in experiment [10] was inactive.

Take `OCc1c[nH]c2ccccc12`: the figures for the AC50 in experiment [1], in experiment [3] and in experiment [7] were 9.59 µM (active), 24.6 µM (active) and 9.29 µM (active), respectively. The call in experiment [1], in [2], in [4], in experiment [5], in experiment [8] and in experiment [9] was inactive. For the same compound, the outcome in [10] was inactive.

Consider `Cc1cccc(O)c1C`, for which the result in experiment [1], in experiment [2], in experiment [3], in experiment [4], in experiment [5] and in experiment [6] was inactive. Besides, the outcome in experiment [8] and in experiment [10] was inactive.

For `O=S1(=O)CCCO1`, the compound was called inactive in experiment [1], in experiment [2], in experiment [3], in experiment [4], in experiment [5] and in experiment [7]. The result in experiment [8] was inactive.

For the compound `Cc1ncc([C@@H](CCCCCCc2ccc3c(n2)NCCC3)CC(=O)O)cn1`, the compound was called inactive in experiment [1], in [2], in experiment [3], in [4], in [5] and in experiment [7]. Further, the outcome in experiment [9] and in experiment [10] was inactive. Moreover, the AC50 in experiment [8] was 1.02 µM (active).

On to `C[C@]12C=CC(=O)C=C1CC[C@H]1[C@@H]3C[C@@H](O)[C@](O)(C(=O)CO)[C@@]3(C)C[C@H](O)[C@@]12F`, for which the call in experiment [1], in [2], in experiment [3], in experiment [4], in [5] and in [6] was inactive. Besides, the outcome in experiment [7], in experiment [8] and in experiment [10] was inactive.

For the compound `S=P(N1CC1)(N1CC1)N1CC1`, the result in [1], in experiment [2], in experiment [3], in experiment [4], in experiment [5] and in experiment [6] was inactive. The result in experiment [7], in experiment [8], in [9] and in experiment [10] was inactive.

With `O=C(O)[C@H](O)[C@@H](O)C(=O)O`, the compound was called inactive in experiment [1], in [2], in [3], in experiment [4], in [5] and in experiment [7]. Further, the result in [8] and in [9] was inactive.

For `OC(Cn1cncn1)(Cn1cncn1)c1ccc(F)cc1F`, the outcome in [1], in [2], in experiment [3], in experiment [4], in experiment [5] and in experiment [6] was inactive. The outcome in [7], in [8], in experiment [9] and in experiment [10] was inactive.

With `c1ccc(C(O[C@@H]2CCCN(CCc3ccc4c(c3)OCO4)C2)c2ccccc2)cc1`, the compound was called inactive in experiment [1], in [2], in experiment [3], in experiment [4] and in experiment [5]. Further, the AC50 was 23.6 µM (active) in [6] and 25.9 µM (active) in experiment [8].

Take `CCOc1ccc2[nH]cc(C(=O)NCc3ccccc3)c(=O)c2n1`: the outcome in experiment [1], in experiment [2], in [3], in experiment [4], in [5] and in experiment [7] was inactive. The outcome in [8], in [9] and in experiment [10] was inactive.

`CCc1cccc(CC)c1N`: the AC50 in experiment [1] was 100 µM (active). Further, the compound was classed as inactive in [2], in experiment [3], in experiment [4], in experiment [5], in experiment [6] and in [8]. Moreover, the outcome in experiment [9] was inactive.

Consider `CC(C)C(=O)Nc1ccc([N+](=O)[O-])c(C(F)(F)F)c1`, for which the values for the AC50 in experiment [1], in experiment [2] and in experiment [7] were 13.3 µM (active), 100 µM (active) and 34.1 µM (active), respectively. The outcome in experiment [3], in [4], in [5], in experiment [6], in [8] and in experiment [9] was inactive.

As for `CCCCCCCCCCCCCCO`, the AC50 was 45.4 µM (active) in experiment [1]; 36.7 µM (active) in experiment [3]; 30.5 µM (active) in experiment [5]; 29.6 µM (active) in [6]; 36.7 µM (active) in [7]; 30.4 µM (active) in experiment [8]. Further, the compound was classed as inactive in experiment [2], in experiment [4] and in experiment [10].

Regarding `O=C(N[C@H](CO)[C@H](O)c1ccc([N+](=O)[O-])cc1)C(Cl)Cl`, the compound was classed as inactive in experiment [1] and in [2].
